# From PubChem BioAssay (NCI)
# This is part of a sample that, as a whole, favours compounds with a hit. Of some 83,000 tested, about 20% had one in any assay.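 Interpretation: 100, growth as untreated; towards 0, rising growth inhibition; 0, no net growth; 0 to -100, cell death. Compounds scoring below 10 were considered active.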 Values without a mark were called inactive. The source made the active and inactive calls.
# Test system: 786-0 renal
# Experiment: NCI-60 one-dose screen, 48 h (100 = growth as untreated, 0 = no growth, -100 = all killed)
# Conditions: 10 µM unless noted
row,SMILES,growth
1,COc1cc(/C=C\c2cc(OC)c(OC)c(OC)c2)cc(N/C=C\C(=O)c2cc(OC)c(OC)c(OC)c2)c1OC,44%
2,N#C[S-].[Au+].c1ccc(CN2[CH-]N(Cc3ccccc3)C(c3ccccc3)=C2c2ccccc2)cc1,7% (active)
3,O=[N+]([O-])c1ccc(OP(=O)(CCl)N(CCCl)CCCl)cc1 (stereo not drawn),97.9%
4,O=C1CC2(CC3(Cl)C(Cl)=C(Cl)C2(Cl)C3(Cl)Cl)C(=O)O1 (stereo not drawn),96.3%
5,COc1cc2c(cc1OCCCCCn1c(-c3ccco3)nc3ccccc31)N=C[C@@H]1CCCN1C2=O,11.5%
6,O=C(O)c1ccc([S-])cc1.[Au+].c1ccc(CN2[CH-]N(Cc3ccccc3)C(c3ccccc3)=C2c2ccccc2)cc1,-70.3% (active)
7,N#C[Se]Cc1cc(-c2ccccc2)n(-c2ccc(S(N)(=O)=O)cc2)n1,-24.7% (active)
8,COc1cc2c(cc1OCCCCn1c(-c3cccs3)nc3ccccc31)N=C[C@@H]1CCCN1C2=O,1.78% (active)
9,COc1ccc(/C=C\c2cc(OC)c(OC)c(OC)c2)cc1OCC(=O)Nc1nc2ccc(F)cc2s1,65%
10,O=C(Nc1ccc([N+](=O)[O-])cc1)C(Cl)(Cl)Cl,96.6%
11,C[CH2][Sn]([Cl])([Cl])[CH2]C.Oc1ccccc1C=NCCN=Cc1ccccc1O,116%
12,C[N+]12CN3CN(CN(C3)C1)C2,104%
13,C[C@]12CC[C@@H]3c4ccc(Oc5nc(N6CC6)nc(N6CC6)n5)cc4CC[C@H]3[C@@H]1CCC2=O,32.4%
